Screening data: PubChem BioAssay, several laboratories
An excerpt weighted towards active compounds, which were near 1.5% of everything screened.
MCL1-BIM inh = disrupts human MCL1 binding to BIM-BH3 peptide. Q07820. GST-MCL1 / FITC-Bim-BH3 fluorescence polarization. inhibition, % at 10.9 µM. hit rate 0.68% among 320,000. AID 2057;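 active = inhibition above the mean inhibition of all tested compounds plus 3 SD, set per campaign, cut at about 40% in these data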;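 also: 0% = DMSO wells and 100% = unlabeled Bim-BH3 peptide control; higher means more loss of mP so more displacement of Bim peptide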
Target sequence (Q07820 whole entry, looked up): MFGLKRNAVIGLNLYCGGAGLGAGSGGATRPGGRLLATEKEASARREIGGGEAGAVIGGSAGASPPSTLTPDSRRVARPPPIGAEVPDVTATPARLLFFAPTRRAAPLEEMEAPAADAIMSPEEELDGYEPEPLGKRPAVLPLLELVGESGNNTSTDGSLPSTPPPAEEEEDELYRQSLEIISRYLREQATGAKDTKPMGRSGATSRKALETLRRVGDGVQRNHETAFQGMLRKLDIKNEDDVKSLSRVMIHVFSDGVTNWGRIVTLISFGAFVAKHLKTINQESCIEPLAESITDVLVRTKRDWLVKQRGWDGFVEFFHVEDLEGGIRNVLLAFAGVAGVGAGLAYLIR
EBV gp42 inh = blocks Epstein-Barr virus glycoprotein 42 binding; hit rate 0.42% among 220,000; Fluorescence polarization binding assay, mP read-out; AID 1085; inhibition, % (tested at 21.74 µM); Q1HVG2; in the data active = inhibition above about 50%
E coli Lon inh = inhibits E. coli Lon protease; P0A9M0; purified E. coli Lon protease, fluorescence polarization; inhibition, % at 7.94 µM; hit rate 0.42% among 360,000; in the data active = inhibition above about 13%, passing the limit was not always enough;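 also: 0% = enzyme with probe and DMSO and 100% = no enzyme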
MEX-5 binding = C. elegans MEX-5 TCR-2 RNA binding activity | Q9XUB2 | MEX-5/FITC-TCR2 RNA binding, fluorescence polarization; stronger effect = lower value | activity score (negative = inhibition of binding), % at 10 µM | hit rate 0.38% among 300,000;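 active = inhibition past about -25% in most replicates, and total fluorescence under double the plate's negative control median, limit read from the data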;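 also: 0% = DMSO and -100% = 5 µM competing unlabeled TCR2 RNA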
GLD-1 TGE inh = GLD-1-TGE RNA interaction inhibition (C. elegans) | purified GLD-1 + fluorescein TGE RNA, fluorescence polarization | inhibition, % at 5.96 µM | Q17339 | hit rate 0.44% among 320,000;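 active = percent inhibition above a per-plate cutoff, the plate mean of test compounds plus 3 SD, cut at about 30% in these data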;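 also: 0% = DMSO wells with GLD-1 and probe and 100% = wells lacking GLD-1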
BCLXL inh = Bcl-xL (human) inhibition; Q07817; GST-Bcl-xL / FITC-Bim BH3 peptide fluorescence polarization; inhibition, % at 10.9 µM; hit rate 0.7% among 320,000; AID 2129;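 active = inhibition above the mean of all tested compounds plus 3 SD, cutoff set per campaign, cut at about 30% in these data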;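 also: 0% = DMSO wells and 100% = unlabeled Bim-BH3 peptide competitor; inhibitors lower millipolarization by displacing the labeled peptide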
GLD1 RNA confirm = confirmation of C. elegans GLD-1 TGE RNA binding inhibitors | shares compounds with GLD-1 TGE inh | GLD-1/FL-TGE RNA fluorescence polarization, biochemical | inhibition, % at 5.96 µM | hit rate 10% among 550 | AID 2459;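 active = average inhibition across triplicates above the hit cutoff set in the primary screen, cut at about 32% in these data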;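 also: 0% = GLD-1 with RNA probe and DMSO and 100% = wells lacking GLD-1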
Active calls of the source: *; x = not tested or not shown.

SMILES	MCL1-BIM inh	EBV gp42 inh	E coli Lon inh	MEX-5 binding	GLD-1 TGE inh	BCLXL inh	GLD1 RNA confirm
Oc1cc(NCCc2cccnc2)cc2cccnc12	x	x	6.5	x	38.8*	x	24.0
CN(C)CCCNc1nc2cc(-c3ccc(F)cc3)sc2c(=O)n1C	x	x	-8.2	x	x	x	x
COC(C[C@@H](O)C[C@H](O)[C@@H](C)OCc1ccccc1)OC	x	-13.3	-0.1	-3.0	x	x	x
CSc1ccc(CN(C)CC(=O)NC(C)c2ccccc2)cc1 (centres undefined)	-5.3	-24.4	-4.1	0.9	53.5*	-0.7	-2.5
CCOC(=O)c1c(OCCO)nn(-c2ccccc2)c1N	5.6	-13.4	-4.4	2.5	6.9	5.0	x
N#C/C(=C(/O)c1ccco1)c1nc2ccccc2s1	7.4	0.3	-9.5	-2.8	-5.1	4.9	x
C/C(=N\OC(=O)C1CC1)C1CC1c1ccc(F)cc1 (centres undefined)	4.0	-10.3	-6.0	2.7	4.0	6.5	x
COc1ccc(/C=N/N=C2/NC(=O)CC(C(=O)O)S2)cc1 (centres undefined)	4.0	-0.3	-12.1	0.5	-8.0	2.2	x
CCCCNc1c(-c2ccc(SC(C)CC)cc2)nc2cnccn12 (centres undefined)	x	x	-4.8	x	43.0*	x	3.4
O=C(CSc1nnc(Cc2cc(=O)[nH]c(=O)[nH]2)n1-c1ccc(Cl)cc1)NC1CCCC1	26.9	1.5	10.3	x	36.6*	17.8	18.3
CCCCC1=CC2=CC(=O)C(C)(OC(=O)CC)C(=O)C2=CN1CC(C)C (centres undefined)	41.2*	9.2	6.6	-9.5	31.1*	34.5*	22.3
COCCCN1CN(S(=O)(=O)c2ccc(Cl)cc2)c2nc3ccccc3nc21	26.1	0.0	-2.4	0.0	34.3*	28.8	0.2
CC(C)C1Nc2c(O)cc(Cl)c([N+](=O)[O-])c2C2C=CCC21 (centres undefined)	x	-7.1	-2.7	-0.5	x	x	x
CCCOc1ccc(-c2c(=O)n(O)c3ccccc3[n+]2[O-])cc1	7.9	x	-10.1	1.9	9.0	1.0	x
O=S(=O)(Cc1ccccc1)N1CCN(c2ncccn2)CC1	-0.1	x	-6.9	1.7	14.7	2.6	x
O=C(COC(=O)c1ccc(CN2CCCC2=O)cc1)Nc1ccc(F)cc1	-3.0	x	-6.1	x	3.8	3.0	x
COc1ccc(N2CCN(c3nc4cc(C)ccc4cc3C=O)CC2)cc1	2.8	x	-5.3	1.0	3.1	4.6	x
Cc1ccnc(N2C(=O)c3ccccc3C2=O)c1	2.8	x	7.5	-0.1	-1.8	3.0	x
COc1ccc2c(c1)cc(C(=O)N[C@@H](Cc1ccccc1)C(=O)O)n2C	17.1	x	-1.2	1.2	43.9*	25.5	-1.9
Cc1ccc(/C=C2/NC(=O)N(Cc3ccccc3F)C2=O)o1	27.2	-135.4	4.2	-2.9	34.2*	17.9	-49.8
O=C1NC[C@H](CCCCN2CCN(Cc3ccccc3)C(=O)C2=O)N(CCc2ccccc2)C1=O	x	x	-11.7	x	x	x	x
COc1ccc(C(=O)Nc2cccc(C)c2)cc1	5.1	1.9	3.0	-2.6	0.9	4.4	x
O=C(NNc1nc2c(F)cccc2s1)c1cc(=O)c2ccccc2o1	-6.4	-6.1	-11.4	-7.9	-3.4	-2.3	x
CS(=O)(=O)c1ccccc1C(=O)N(CCC1=CCCCC1)c1c(N)n(Cc2ccccc2)c(=O)[nH]c1=O	1.1	x	-12.0	6.6	-2.3	1.6	x
Cc1cc2cc(OCC(=O)O)ccc2n1C	20.2	-8.9	13.7	-0.6	39.3*	22.4	4.6
CS(=O)(=O)NN1C(=O)c2ccccc2NC1c1cccc(O)c1 (centres undefined)	0.2	0.1	14.4	-2.0	7.4	1.7	x
CC(=O)Oc1cccc2c1C(=O)c1c(OC(C)=O)cc(C(=O)O)cc1C2=O	10.4	-20.3	2.4	-15.7	51.9*	18.6	41.5*
CC(C)CC(NC(=O)C1CCC(=O)N1C(=O)OCc1ccccc1)C(=O)NC(Cc1ccccc1)C(N)=O (centres undefined)	5.0	x	0.2	2.9	4.0	3.7	x
O=C(C(=O)N1CCN(c2ccccc2)CC1)c1cn(CC(=O)N2CCCCCC2)c2ccccc12	10.8	x	-1.4	-7.3	30.8*	6.4	6.8
CC(NS(=O)(=O)c1ccc(N)cc1)C1CC2CCC1C2 (centres undefined)	-0.3	x	-2.3	3.4	-0.2	0.0	x
